The panel holds about 79,000 compounds, 15% with a hit somewhere; the sample as a whole holds those more often. Activity calls are given as the source filed them. Cut-off read from the data, not from the text of the source: active = growth inhibition above about 70%; inactive = the rest.
How the values were obtained:
[1] = NCI Yeast Anticancer Drug Screen. Data for the rad18 strain (AID 177); conditions: S. cerevisiae rad18 mutant growth inhibition, hits give high values
Procedure, shortened: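 Measured value is growth inhibition of a yeast strain bearing a DNA repair alteration, referenced to vehicle-treated cells.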

[2] = NCI Yeast Anticancer Drug Screen. Data for the rad52 strain (AID 147);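 note: 0% = growth of vehicle-treated control cultures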; conditions: S. cerevisiae rad52 mutant growth inhibition, hits give high values
Procedure, shortened: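 Here a repair-compromised yeast strain receives each compound; its growth is then quantified and normalised to vehicle-only controls.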

[3] = NCI Yeast Anticancer Drug Screen. Data for the wt1 strain (AID 149);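 note: 0% = growth of vehicle-treated wt1 cultures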; conditions: S. cerevisiae wt1 strain (SPY 50644) growth inhibition, hits give high values
Procedure, shortened: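 Readout: yeast growth inhibition, normalised to vehicle controls, in the wt1 strain exposed to test compounds.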

[4] = NCI Yeast Anticancer Drug Screen. Data for the rad50 strain (AID 155);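 note: 0% = growth of vehicle-only cultures of the same strain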; conditions: S. cerevisiae rad50 strain growth inhibition, hits give high values
Procedure, shortened: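 Compounds were tested on a yeast strain with an engineered DNA damage repair alteration; the reported value is growth inhibition normalised to vehicle treatment.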

[5] = NCI Yeast Anticancer Drug Screen. Data for the mec2-1 strain (AID 157); conditions: S. cerevisiae mec2-1 strain, hits give high values
Procedure, shortened: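 Using mec2-1 yeast: add compound, measure growth, express inhibition versus vehicle-treated cultures.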

[6] = NCI Yeast Anticancer Drug Screen. Data for the rad14 strain (AID 159);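 note: 0% = growth of vehicle-treated control cultures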; conditions: S. cerevisiae rad14 strain growth inhibition, hits give high values
Procedure, shortened: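 Compound-treated yeast with a defined DNA-repair lesion; growth inhibition normalised to vehicle-treated cultures.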

[7] = NCI Yeast Anticancer Drug Screen. Data for the sgs1 mgt1 strain (AID 161);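 note: 0% = growth of cultures given vehicle only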; conditions: S. cerevisiae sgs1 mgt1 strain, hits give high values
Procedure, shortened: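 Growth of a repair-deficient yeast mutant was monitored after compound treatment and expressed as inhibition relative to vehicle-treated cultures.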

[8] = NCI Yeast Anticancer Drug Screen. Data for the cln2 rad14 strain (AID 165);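 note: 0% = growth equal to vehicle treated cultures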; conditions: S. cerevisiae cln2 rad14 strain, hits give high values
Procedure, shortened: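 Yeast strain cln2 rad14, bearing defects in cell cycle control and DNA repair, serves as the test system; values reflect growth inhibition compared with vehicle.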

[9] = NCI Yeast Anticancer Drug Screen. Data for the bub3 strain (AID 167); conditions: S. cerevisiae bub3 mutant strain, hits give high values
Procedure, shortened: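 Growth of a checkpoint-deficient yeast mutant is measured after compound exposure. Values represent inhibition relative to vehicle.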

[10] = NCI Yeast Anticancer Drug Screen. Data for the wt2 strain (AID 169);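 note: 0% = growth of vehicle-treated yeast cultures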; conditions: S. cerevisiae wt2 strain growth inhibition, hits give high values
Procedure, shortened: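 Treated yeast vs. vehicle-treated yeast: growth inhibition determined.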

[11] = NCI Yeast Anticancer Drug Screen. Data for the mlh1 strain (AID 171);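 note: 0% = growth of vehicle-treated control cultures of the same strain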; conditions: S. cerevisiae mlh1 strain growth inhibition, hits give high values
Procedure, shortened: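 A yeast strain with a defined genetic lesion serves as the test organism. Cultures receive compound or vehicle, and growth is measured.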

[12] = NCI Yeast Anticancer Drug Screen. Data for the sgs1 strain (AID 173);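 note: 0% = growth of vehicle-only control cultures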; conditions: S. cerevisiae sgs1 mutant, hits give high values
Procedure, shortened: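 A genetically defined yeast mutant is incubated with the test compound, and its growth is compared to that of the same strain given vehicle.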

[13] = NCI Yeast Anticancer Drug Screen. Data for the mlh1 rad18 strain (AID 175); conditions: S. cerevisiae mlh1 rad18 strain growth inhibition, hits give high values
Procedure, shortened: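 Steps: expose repair-defective yeast to compound; measure growth; express inhibition against vehicle-treated controls.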

[14] = NCI Yeast Anticancer Drug Screen. Data for the rad50EPP+ strain (AID 151);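 note: 0% = growth of vehicle-treated control cultures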; conditions: S. cerevisiae rad50 mutant strain, hits give high values
Procedure, shortened: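 Read-out is yeast growth inhibition relative to vehicle; cells used were the rad50EPP+ strain.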

[15] = NCI Yeast Anticancer Drug Screen. Data for the mgt1 strain (AID 153); conditions: S. cerevisiae mgt1 mutant growth inhibition, hits give high values
Procedure, shortened: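 Measured: inhibition of mgt1 yeast growth by compound, normalized to vehicle-treated cultures.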

[16] = NCI Yeast Anticancer Drug Screen. Data for the CLN2oe strain (AID 163);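 note: 0% = growth of vehicle-only control cultures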; conditions: S. cerevisiae CLN2oe strain, hits give high values
Procedure, shortened: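 Whole-cell yeast growth assay. A strain engineered for altered cell-cycle control received compound, and inhibition relative to vehicle-treated cultures was recorded.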

[17] = at 5.0 µM (retest, dose inferred, filed as 0.5)
[18] = at 50.0 µM (retest, dose inferred, filed as 5.0)

Measured: growth inhibition

S=P(N1CC1)(N1CC1)N1CC1
active: [1]; at 100.0 µM 78%

CN=C(N)N/N=C(\C)c1ccc2oc3ccc(/C(C)=N/NC(N)=NC)cc3c2c1
active: [2]; at 11.0 µM 88% | [2]; at 33.0 µM 98% | [2]; at 100.0 µM 98% | [3]; at 33.0 µM 98% | [3]; at 100.0 µM 98% | [4]; [17] 81% | [4]; at 11.0 µM 92% | [4]; at 33.0 µM 98% | [4]; [18] 98% | [4]; at 50.0 µM 90% | [4]; at 100.0 µM 98% | [5]; at 33.0 µM 98% | [5]; [18] 99% | [5]; at 50.0 µM 93.6% | [5]; at 100.0 µM 98% | [6]; at 33.0 µM 98% | [6]; at 100.0 µM 98% | [7]; [18] 99% | [7]; at 50.0 µM 90.4% | [8]; [18] 98% | [8]; at 50.0 µM 91.8% | [9]; at 33.0 µM 97% | [9]; [18] 99% | [9]; at 50.0 µM 89.2% | [9]; at 100.0 µM 98% | [10]; at 11.0 µM 95% | [10]; at 33.0 µM 98% | [10]; at 100.0 µM 98% | [11]; at 33.0 µM 98% | [11]; at 100.0 µM 98% | [12]; at 33.0 µM 98% | [12]; at 100.0 µM 98% | [13]; [18] 98% | [13]; at 50.0 µM 87.5% | [1]; at 11.0 µM 70% | [1]; at 33.0 µM 98% | [1]; at 100.0 µM 98%
inactive: [2]; at 1.2 µM 11% | [2]; at 3.7 µM 28% | [3]; at 1.2 µM -8% | [3]; at 3.7 µM -21% | [3]; at 11.0 µM 11% | [4]; at 1.2 µM 34% | [4]; at 3.7 µM 64% | [5]; at 1.2 µM -11% | [5]; at 3.7 µM -9% | [5]; [17] 15% | [5]; at 11.0 µM 15% | [6]; at 1.2 µM 4% | [6]; at 3.7 µM -18% | [6]; at 11.0 µM 43% | [7]; [17] 56% | [8]; [17] 13% | [9]; at 1.2 µM -14% | [9]; at 3.7 µM -24% | [9]; [17] 37% | [9]; at 11.0 µM 2% | [10]; at 1.2 µM -4% | [10]; at 3.7 µM 2% | [11]; at 1.2 µM -23% | [11]; at 3.7 µM -24% | [11]; at 11.0 µM 35% | [12]; at 1.2 µM -21% | [12]; at 3.7 µM -14% | [12]; at 11.0 µM 37% | [13]; [17] 54% | [1]; at 1.2 µM -13% | [1]; at 3.7 µM -13%

COc1ccc(N2CN(C)CSC2=S)cc1
active: [14]; at 33.0 µM 81% | [14]; at 100.0 µM 90% | [4]; [18] 95% | [4]; at 100.0 µM 83% | [5]; [17] 73% | [5]; [18] 96% | [5]; at 100.0 µM 75% | [9]; [18] 83% | [9]; at 100.0 µM 73% | [13]; [18] 97%
inactive: [3]; at 1.2 µM -18% | [3]; at 3.7 µM -14% | [3]; at 11.0 µM -22% | [3]; at 33.0 µM -1% | [3]; at 100.0 µM 58% | [14]; at 1.2 µM -36% | [14]; at 3.7 µM 10% | [14]; at 11.0 µM 58% | [15]; at 1.2 µM -51% | [15]; at 3.7 µM -48% | [15]; at 11.0 µM -36% | [15]; at 33.0 µM -11% | [15]; at 100.0 µM 61% | [4]; at 1.2 µM -20% | [4]; at 3.7 µM 3% | [4]; [17] 61% | [4]; at 11.0 µM 25% | [4]; at 33.0 µM 63% | [4]; at 50.0 µM 10.6% | [5]; at 1.2 µM -17% | [5]; at 3.7 µM -29% | [5]; at 11.0 µM -22% | [5]; at 33.0 µM -2% | [5]; at 50.0 µM 8.85% | [6]; at 1.2 µM -24% | [6]; at 3.7 µM -22% | [6]; at 11.0 µM -21% | [6]; at 33.0 µM -11% | [6]; at 100.0 µM 40% | [7]; [17] -20% | [7]; [18] 59% | [16]; at 1.2 µM -23% | [16]; at 3.7 µM -23% | [16]; at 11.0 µM -39% | [16]; at 33.0 µM -9% | [16]; at 100.0 µM 24% | [8]; [17] 22% | [8]; [18] 59% | [9]; at 1.2 µM -12% | [9]; at 3.7 µM -11% | [9]; [17] 35% | [9]; at 11.0 µM -12% | [9]; at 33.0 µM 32% | [10]; at 1.2 µM -25% | [10]; at 3.7 µM -15% | [10]; at 11.0 µM -22% | [10]; at 33.0 µM -7% | [10]; at 100.0 µM 58% | [11]; at 1.2 µM -53% | [11]; at 3.7 µM -52% | [11]; at 11.0 µM -48% | [11]; at 33.0 µM -3% | [11]; at 100.0 µM 57% | [13]; [17] 51% | [13]; at 50.0 µM 56.4% | [1]; at 1.2 µM -67% | [1]; at 3.7 µM -64% | [1]; at 11.0 µM -53% | [1]; at 33.0 µM -41% | [1]; at 100.0 µM 52%

— PubChem BioAssay (NCI)
